Data on 27 compounds can be found in PubChem BioAssay (NCATS).

The target of assay [1] is Rap guanine nucleotide exchange factor 3 (Homo sapiens) (UniProt O95398). Nature of the assay: Confirmatory qHTS for antagonist of cAMP-regulated guanine nucleotide exchange factor 3 (EPAC1) (AID 1645880). Further: nearly all actives have a fitted effect of over 55% in size. Further: potency means the concentration at half of the fitted maximal effect.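 On activity, negative = inhibition: plate controls were DMSO only for no effect and full effect of the ATA control for full effect.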 Conditions: EPAC1 Rap1B-BODIPY-GDP exchange, fluorescence; activity, negative = inhibition: at 115 µM (top of the series). The essentials: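 Nucleotide exchange uses 100 nM EPAC1, 250 nM RAP1B-BODIPY-GDP and 50 uM GDP, with compounds in a concentration-titration series. After 5 min at room temperature, fluorescence (480 nm ex/540 nm em) is read every 5 min for 30 min. Data are normalized to control ATA and DMSO.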
In general terms: In qHTS, concentration-response curves come from the screen itself.

Assay [2] has the same target. Nature of the assay: Confirmatory qHTS for agonist of cAMP-regulated guanine nucleotide exchange factor 3 (EPAC1) (AID 1645881).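 Further: EPAC1 catalysed release of BODIPY-GDP from Rap1B seen as fluorescence loss; 100% = effect of cAMP agonist control; nearly all actives have a fitted effect of over 75% in size.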
Assay [3] concerns the target Rap guanine nucleotide exchange factor 4 (Homo sapiens) (UniProt Q8WZA2). Nature of the assay: Confirmatory qHTS for agonist of cAMP-regulated guanine nucleotide exchange factor 4 (EPAC2) (AID 1645884).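 Further: nucleotide exchange releases bodipy-GDP from Rap1 and this lowers its fluorescence; on the % scale 0 is the no-effect control and ±100 the full control effect; nearly all actives have a fitted effect of over 65% in size.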
For assay [4], the target named is Rap guanine nucleotide exchange factor 3 (Homo sapiens) (UniProt O95398). Nature of the assay: Counterscreen qHTS for antagonist of cAMP-regulated guanine nucleotide exchange factor 3 (EPAC1) (AID 1645888).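 Further: fluorescence loss as bound BODIPY-GDP is released from Rap1B; % of control where 0% means no effect.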 The essentials:
(§1)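 Measured: fluorescence of BODIPY-GDP bound to Rap1B, which falls as exchange proceeds. Conditions include 50 uM competing GDP, 5 and 30 min reads, and a later cAMP challenge for antagonist detection.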
On the technique in general: A counterscreen serves to expose hits that act by an unwanted route or on another target.

The target is the same in assay [5]. Nature of the assay: Counterscreen qHTS for agonist of cAMP-regulated guanine nucleotide exchange factor 3 (EPAC1) (AID 1645889). Further: % of control where 0% means no effect; nearly all actives have a fitted effect of over 40% in size. The essentials: as §1

Inconclusive results are not listed. Values without a mark were called inactive. Activity calls are given as the source filed them. The call rests on the fitted dose curve; in most records, active means well fitted curve in the direction sought with a large enough effect; inconclusive means small, poorly fitted or top-dose-only effect, or another doubt; inactive means no such curve, though single readings can be large; an effect the other way counts as inactive or inconclusive.

Chain of Rap guanine nucleotide exchange factor 4 (Homo sapiens) (Q8WZA2 whole entry, looked up): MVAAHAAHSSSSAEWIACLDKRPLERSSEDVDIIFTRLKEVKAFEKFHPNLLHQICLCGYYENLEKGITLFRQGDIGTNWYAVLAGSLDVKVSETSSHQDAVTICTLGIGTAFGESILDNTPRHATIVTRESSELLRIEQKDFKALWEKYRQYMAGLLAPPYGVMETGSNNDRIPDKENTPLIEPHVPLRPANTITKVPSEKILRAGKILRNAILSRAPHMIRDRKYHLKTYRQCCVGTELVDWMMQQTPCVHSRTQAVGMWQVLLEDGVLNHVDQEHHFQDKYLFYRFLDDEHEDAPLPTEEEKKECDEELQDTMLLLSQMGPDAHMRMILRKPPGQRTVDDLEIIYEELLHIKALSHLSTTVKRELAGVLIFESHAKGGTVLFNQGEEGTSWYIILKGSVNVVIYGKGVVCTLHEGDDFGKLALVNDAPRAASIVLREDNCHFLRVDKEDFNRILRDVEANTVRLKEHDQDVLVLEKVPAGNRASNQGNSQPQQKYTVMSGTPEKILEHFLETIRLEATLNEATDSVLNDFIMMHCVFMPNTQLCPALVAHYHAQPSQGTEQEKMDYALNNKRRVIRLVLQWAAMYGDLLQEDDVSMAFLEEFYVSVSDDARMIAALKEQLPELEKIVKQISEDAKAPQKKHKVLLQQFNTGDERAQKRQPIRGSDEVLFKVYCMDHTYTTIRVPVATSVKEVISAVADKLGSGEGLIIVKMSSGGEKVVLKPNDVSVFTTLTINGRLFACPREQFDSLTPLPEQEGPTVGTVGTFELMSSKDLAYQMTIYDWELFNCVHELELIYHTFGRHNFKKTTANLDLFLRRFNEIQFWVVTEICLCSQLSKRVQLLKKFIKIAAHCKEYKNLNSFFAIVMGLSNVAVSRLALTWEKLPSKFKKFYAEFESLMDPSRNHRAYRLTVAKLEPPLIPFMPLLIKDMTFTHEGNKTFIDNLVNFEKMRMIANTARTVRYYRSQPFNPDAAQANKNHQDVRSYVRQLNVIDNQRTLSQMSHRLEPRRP
Chain of Rap guanine nucleotide exchange factor 3 (Homo sapiens) (O95398 whole entry, looked up): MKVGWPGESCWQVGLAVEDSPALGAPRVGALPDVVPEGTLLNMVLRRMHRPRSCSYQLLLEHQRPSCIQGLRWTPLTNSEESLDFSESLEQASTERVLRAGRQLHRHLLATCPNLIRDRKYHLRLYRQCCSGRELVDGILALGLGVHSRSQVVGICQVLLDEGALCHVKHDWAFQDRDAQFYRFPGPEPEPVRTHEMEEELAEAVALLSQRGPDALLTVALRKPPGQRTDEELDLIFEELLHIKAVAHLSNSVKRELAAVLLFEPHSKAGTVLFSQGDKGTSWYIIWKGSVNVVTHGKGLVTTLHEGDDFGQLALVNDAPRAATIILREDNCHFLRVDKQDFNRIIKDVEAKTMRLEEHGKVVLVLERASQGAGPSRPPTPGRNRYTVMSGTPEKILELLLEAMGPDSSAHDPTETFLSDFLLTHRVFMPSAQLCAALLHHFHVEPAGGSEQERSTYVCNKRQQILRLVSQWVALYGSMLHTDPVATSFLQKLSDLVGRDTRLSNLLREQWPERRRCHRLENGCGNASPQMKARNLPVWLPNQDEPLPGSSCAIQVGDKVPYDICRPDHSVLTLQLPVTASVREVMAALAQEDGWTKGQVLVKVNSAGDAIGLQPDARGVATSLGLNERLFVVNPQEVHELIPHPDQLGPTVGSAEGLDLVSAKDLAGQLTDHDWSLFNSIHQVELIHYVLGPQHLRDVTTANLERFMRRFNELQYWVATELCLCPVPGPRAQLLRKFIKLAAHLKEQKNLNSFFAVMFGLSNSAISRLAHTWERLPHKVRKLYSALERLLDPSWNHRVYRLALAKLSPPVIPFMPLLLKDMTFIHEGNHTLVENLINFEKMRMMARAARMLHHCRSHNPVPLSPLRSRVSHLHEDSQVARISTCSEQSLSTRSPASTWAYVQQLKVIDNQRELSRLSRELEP

With `O=C(Nc1cccc(Cl)c1N1CCOCC1)c1cccs1`, the Potency entry in assay [1], in assay [2], in assay [3] and in assay [4] was “inactive” each time.
For `COc1c(S(=O)(=O)N2CCCC2)ccc(Cl)c1Cl`, the Potency entry in assay [1] and in assay [2] was “inactive” throughout. Besides, the activation in assay [3] is 4.79% [at 17.1 µM, percent relative to cAMP agonist control]; in assay [5] it was 23.7% [at 30.8 µM]. Besides, the activity change, negative = inhibition in assay [4] is -12% [at 30.8 µM].
For the compound `Cc1cc(=O)oc2cc(NC(=O)C(C)Oc3ccccc3)ccc12` (centres undefined), the Potency entry in assay [1], in assay [2], in assay [3], in assay [4] and in assay [5] was “inactive” in each case.
Turning to `COc1ccc(Br)cc1CNc1ccc(O)cc1`, the Potency entry in assay [1], in assay [2], in assay [3] and in assay [4] was “inactive” each time.
Consider `COc1ccc(NC(=O)COC(=O)c2ccc(S(=O)(=O)N(C)c3ccccc3OC)cc2)cc1OC`, for which the Potency result in assay [1], in assay [2], in assay [3] and in assay [4] was “inactive” each time.
In the case of `C[C@@H]1CC=C[C@H]2[C@H]1C(=O)N(Cc1ccccc1)[C@H]2c1ccc(-c2ccoc2)cc1F`, the Potency entry in assay [1], in assay [2], in assay [3] and in assay [4] was “inactive” in each case.
Regarding `COc1cc(CN2C(=O)C(C)ON=C2c2cccs2)cc(OC)c1` (centres undefined), the Potency entry in assay [1], in assay [2], in assay [3] and in assay [4] was “inactive” throughout.
With `COc1ccc(C(C(=O)NC(C)(C)C)n2c(=O)c(-c3cc4ccccc4[nH]3)nc3ccccc32)cc1` (centres undefined), the Potency entry in assay [1], in assay [2], in assay [3] and in assay [4] was “inactive” in each case.
`COc1cc(/C=C2\C(=N)N3N=C(S(C)(=O)=O)SC3=NC2=O)ccc1OS(=O)(=O)c1ccc(C)cc1`: the Potency in assay [1] was 60.1 µM (active). Besides, the Potency result in assay [2], in assay [3] and in assay [4] was “inactive” in each case.
Consider `O=C1C=CC(=O)c2c(O)c(N3CCN(CCO)CC3)c(Cl)c(O)c21`, for which the Potency in assay [1] is 37.9 µM (active). The Potency entry in assay [2], in assay [3], in assay [4] and in assay [5] was “inactive” each time.
Turning to `Cc1nc2ccccc2c(=O)n1N(c1ccccc1)c1ccccc1`, the Potency result in assay [1] and in assay [2] was “inactive” each time. For the same compound, in assay [3], the activation was -5.22% [at 17.1 µM, percent relative to cAMP agonist control]. Moreover, the activity change, negative = inhibition in assay [4] is 9.75% [at 30.8 µM].
As to `CN1OC[C@@H]2CN(Cc3ccc(Cl)cc3)[C@H](c3ccc(-n4ccnc4)cc3)C[C@@H]21`, the Potency entry in assay [1] and in assay [2] was “inactive” each time. In addition, in assay [3], the activation is 4.62% [at 17.1 µM, percent relative to cAMP agonist control]. Besides, the activity change, negative = inhibition in assay [4] is 1.17% [at 30.8 µM].
Turning to `Cc1nc(N(C)C)c2sc(=S)n(Cc3ccccc3)c2n1`, the Potency result in assay [1] and in assay [2] was “inactive” throughout. The activation in assay [3] was 11.2% [at 17.1 µM, percent relative to cAMP agonist control]; in assay [5], 9.98% [at 30.8 µM]. The activity change, negative = inhibition in assay [4] is -16.2% [at 30.8 µM].
`CC(C)C(NC(=O)c1ccccc1)C(=O)OCn1nnc2ccccc2c1=O` (centres undefined): the Potency entry in assay [1], in assay [2], in assay [3] and in assay [4] was “inactive” throughout.
Take `Cc1oc2cc([N+](=O)[O-])c(O)c([N+](=O)[O-])c2c1C(=O)c1ccc(Br)cc1`: the Potency in assay [1] was 75.7 µM (active). The Potency entry in assay [2], in assay [3] and in assay [4] was “inactive” in each case.
For the compound `CCOC(=O)C1CCCN(C(=O)c2cc(-c3ccco3)nc3ccccc23)C1` (centres undefined), the Potency in assay [1] is 15.1 µM (active). Moreover, the Potency result in assay [2], in assay [3], in assay [4] and in assay [5] was “inactive” each time.
For the compound `O=C(O)CSc1cc(NS(=O)(=O)c2ccc(Cl)cc2)c2ccccc2c1O`, the Potency in assay [1] was 75.7 µM (active). Further, the Potency result in assay [2], in assay [3] and in assay [4] was “inactive” each time.
On to `CCSc1nc(C)cc(C)c1S(=O)(=O)c1ccccc1C`, for which the Potency result in assay [1] and in assay [2] was “inactive” in each case. The activation in assay [3] was 3.71% [at 17.1 µM, percent relative to cAMP agonist control]. Besides, the activity change, negative = inhibition in assay [4] was 8% [at 30.8 µM].
Take `COc1ccccc1N(CC(=O)Nc1ccc(Br)cc1F)S(=O)(=O)c1cccs1`: the Potency entry in assay [1], in assay [2], in assay [3] and in assay [4] was “inactive” each time.
On to `CCOc1nc(-c2ccccc2)c2cc(C)ccc2n1`, for which the Potency result in assay [1], in assay [2], in assay [3], in assay [4] and in assay [5] was “inactive” in each case.
Turning to `CCC(C(=O)OC(C)C)c1ccc2ccccc2c1` (centres undefined), the Potency entry in assay [1], in assay [2], in assay [3], in assay [4] and in assay [5] was “inactive” each time.
Turning to `Cc1ccc2oc(C(=O)N3CCCCCC3)c(C)c2c1`, the Potency entry in assay [1], in assay [2], in assay [3], in assay [4] and in assay [5] was “inactive” each time.
As to `CCC(C)(C)C1CCc2c(sc(NC(=O)c3ccccc3C(=O)O)c2C#N)C1` (centres undefined), the Potency in assay [1] was 75.7 µM (active). Moreover, the Potency result in assay [2], in assay [3], in assay [4] and in assay [5] was “inactive” each time.
As to `N#Cc1c(C(F)(F)F)cc(-c2ccccc2)nc1SCc1nc(N)nc(N2CCOCC2)n1`, the Potency entry in assay [1], in assay [2], in assay [3] and in assay [4] was “inactive” throughout.
Consider `Cc1cc2oc(=O)c(CC(=O)O)c(C)c2c2occ(C(C)(C)C)c12`, for which the Potency entry in assay [1], in assay [2], in assay [3] and in assay [4] was “inactive” throughout.
As for `Nc1nc2c(ncn2[C@@H]2O[C@H](CNS(=O)(=O)N3CCCC3)[C@@H](O)[C@H]2O)c(=O)[nH]1`, the Potency result in assay [1], in assay [2], in assay [3], in assay [4] and in assay [5] was “inactive” in each case.
In the case of `CC1CN(C(=O)CCC(=O)NCc2ccc(F)cc2)c2ccccc2S1` (centres undefined), the Potency result in assay [1] and in assay [2] was “inactive” each time. Further, the activation in assay [3] is -4.63% [at 17.1 µM, percent relative to cAMP agonist control]; in assay [5], 31.5% [at 30.8 µM]. Further, the activity change, negative = inhibition in assay [4] is -2.67% [at 30.8 µM].
